Experimental data reported in PubChem BioAssay (NCI).
Compounds without any hit were thinned out: in the full panel of roughly 83,000, 20% have a hit.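 Cells were grown in 96-well plates and exposed to the test compound at a single concentration for 48 hours; results are reported as percent growth, with values below 10 considered active.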 Calls of active or inactive are those of the source.

Experiments:
Assay in all cases: NCI-60 one-dose screen, 48 h (100 = growth as untreated, 0 = no growth, -100 = all killed)
NCI-H460 lung = details: 10 µM unless noted
786-0 renal = details: 10 µM unless noted
COLO 205 colon = details: 10 µM
MALME-3M melanoma = details: 10 µM unless noted
RXF 393 renal = details: 10 µM unless noted
SF-295 CNS = details: 10 µM unless noted
SF-539 CNS = details: 10 µM unless noted
UACC-257 melanoma = details: 10 µM unless noted
HT29 colon = details: 10 µM unless noted
SK-MEL-5 melanoma = details: 10 µM unless noted
SK-MEL-2 melanoma = details: 10 µM unless noted
UO-31 renal = details: 10 µM unless noted
TK-10 renal = details: 10 µM unless noted
ACHN renal = details: 10 µM unless noted
A498 renal = details: 10 µM unless noted
HL-60(TB) leukemia = details: 10 µM unless noted
MOLT-4 leukemia = details: 10 µM
T-47D breast = details: 10 µM unless noted
SW-620 colon = details: 10 µM unless noted
HCC-2998 colon = details: 10 µM unless noted

Measured: growth

CCOCC1(CCc2ccccc2)C(=O)NC(=S)NC1=O
inactive: NCI-H460 lung 113% | 786-0 renal 102% | COLO 205 colon 109% | MALME-3M melanoma 138% | RXF 393 renal 117% | SF-295 CNS 111% | SF-539 CNS 99.9% | UACC-257 melanoma 94.5% | HT29 colon 108% | SK-MEL-5 melanoma 111% | SK-MEL-2 melanoma 103% | UO-31 renal 84% | TK-10 renal 115% | ACHN renal 108% | A498 renal 96.9% | HL-60(TB) leukemia 99.4% | MOLT-4 leukemia 91.8% | T-47D breast 99.3% | SW-620 colon 109%

CC[CH2][Pb]([CH2]CC)([CH2]CC)[O]C(=O)C(F)(F)F
active: NCI-H460 lung -71.6% | 786-0 renal -98.6% | COLO 205 colon -72.5% | MALME-3M melanoma -89.2% | RXF 393 renal -73.9% | SF-295 CNS -87.6% | SF-539 CNS -99.2% | HT29 colon -61.5% | SK-MEL-5 melanoma -98.3% | SK-MEL-2 melanoma -87.7% | UO-31 renal -100% | ACHN renal -100% | A498 renal -97.6% | HL-60(TB) leukemia -29.7% | MOLT-4 leukemia -27.8% | T-47D breast -68.1% | SW-620 colon -50.8% | HCC-2998 colon -84.4%

Cc1cc(NC(=O)NCCOc2ccc(N3C(N)=NC(N)=NC3(C)C)cc2Cl)ccc1S(=O)(=O)F
active: NCI-H460 lung 9.44% | HT29 colon 9.65%
inactive: 786-0 renal 35.3% | COLO 205 colon 35.3% | MALME-3M melanoma 53.3% | RXF 393 renal 53.8% | SF-539 CNS 33.6% | UACC-257 melanoma 32.2% | SK-MEL-5 melanoma 23.1% | SK-MEL-2 melanoma 51.4% | UO-31 renal 81.6% | TK-10 renal 35.3% | ACHN renal 94.2% | A498 renal 79.1% | HL-60(TB) leukemia 18.1% | MOLT-4 leukemia 26.7% | T-47D breast 50% | SW-620 colon 23.4% | HCC-2998 colon 47.3%
